Assay results from PubChem BioAssay (Tox21).
Several values for one entry are separate records, joined by “and”; a condition that tells them apart may be missing. Equal entries are not always repeated. Results filed as inconclusive are left out. The source holds several records for some structures; these can differ, active in one and inactive in another. Activity calls are given as the source filed them. Calls come from the whole dose curve; as a rule, active = well fitted curve in the direction sought with a large enough effect in the repeat runs; inconclusive = weak or mixed curves; inactive = no such curve, though single readings can be large; an effect the other way counts as inactive or inconclusive.

Key:
[1] = Human pregnane X receptor (PXR) small molecule agonists, qHTS cell viability counter screen (AID 1346977); note: nearly all actives have a fitted effect of over 50% in size
Method in brief: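 Fluorescence read-out (CellTiter-Fluor) of viability in PXR-Luc HepG2 cells, multiplexed with the luciferase agonist read. Compounds in DMSO added after 5hr plating; 24hr total exposure at 37C, 5% CO2.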

[2] = Caspase-3/7 induction in HepG2 cells by small molecules, qHTS assay (AID 1346978); note: nearly all actives have a fitted effect of over 15% in size
Method in brief: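 Wild-type HepG2 cells (2,000/well) were settled 5 h at 37 C, 5% CO2, then exposed to compounds in DMSO for 17 h. Caspase-3/7 activity was read by luminescence 30 min after adding Caspase-Glo 3/7 reagent at room temperature.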

[3] = Caspase-3/7 induction in CHO-K1 cells by small molecules, qHTS cell viability counter screen (AID 1346979); note: nearly all actives have a fitted effect of over 35% in size
Method in brief: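 CHO-K1 wt, 1,500 cells/well; 5hr pre-incubation 37C/5% CO2; compound pin transfer (DMSO); 16hr exposure; CellTiter-Fluor added, 1hr, fluorescence read.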

[4] = Caspase-3/7 induction in CHO-K1 cells by small molecules, qHTS assay (AID 1346980); note: nearly all actives have a fitted effect of over 15% in size
Method in brief: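 Wild-type cells were seeded at 1,500 per well and settled 5 hr at 37 C, 5% CO2, then exposed to DMSO-dissolved compounds for 17 hr. Caspase-Glo 3/7 reagent was added, and luminescence was read after 30min at room temperature.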

[5] = Caspase-3/7 induction in HepG2 cells by small molecules, qHTS cell viability counter screen (AID 1346981); note: series mostly up to about 92 µM; nearly all actives have a fitted effect of over 30% in size
Method in brief: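 Viability determined by CellTiter-Fluor fluorescence in HepG2 wells also used for the luminescent Caspase-Glo 3/7 read. Compounds were present for 16 hr at 37 C, 5% CO2 before reagent addition.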

[6] = biological target: Nuclear receptor subfamily 1 group I member 2 (Homo sapiens) (UniProt O75469); test: Human pregnane X receptor (PXR) small molecule agonists, qHTS assay (AID 1346982); note: nearly all actives have a fitted effect of over 35% in size
Chain of Nuclear receptor subfamily 1 group I member 2 (Homo sapiens) (O75469 whole entry, looked up): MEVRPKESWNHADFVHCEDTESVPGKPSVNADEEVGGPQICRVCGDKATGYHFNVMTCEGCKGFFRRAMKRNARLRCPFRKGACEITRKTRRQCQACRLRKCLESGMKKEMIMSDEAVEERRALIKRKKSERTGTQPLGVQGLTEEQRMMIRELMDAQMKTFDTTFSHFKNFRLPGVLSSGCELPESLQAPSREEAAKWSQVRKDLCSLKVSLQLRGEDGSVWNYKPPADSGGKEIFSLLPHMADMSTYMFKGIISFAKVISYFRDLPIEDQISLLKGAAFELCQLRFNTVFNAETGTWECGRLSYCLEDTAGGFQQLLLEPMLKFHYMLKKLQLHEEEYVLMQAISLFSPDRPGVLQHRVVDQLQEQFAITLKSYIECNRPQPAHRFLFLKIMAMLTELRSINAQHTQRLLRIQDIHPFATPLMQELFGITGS
Method in brief: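 Compound-induced hPXR transactivation of a CYP3A4 luciferase reporter was scored in HepG2 PXR-Luc cells over 24 hr at 37 C, 5% CO2, by luminescence.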

[7] = biological target: Cytochrome P450 2D6 (Homo sapiens) (UniProt P10635); test: Cytochrome P450 Family 2 Subfamily D Member 6 (CYP2D6) small molecule antagonists: luciferase reporter qHTS assay (AID 1671196); note: series mostly up to about 120 µM; nearly all actives have a fitted effect of over 50% in size
Chain of Cytochrome P450 2D6 (Homo sapiens) (P10635 whole entry, looked up): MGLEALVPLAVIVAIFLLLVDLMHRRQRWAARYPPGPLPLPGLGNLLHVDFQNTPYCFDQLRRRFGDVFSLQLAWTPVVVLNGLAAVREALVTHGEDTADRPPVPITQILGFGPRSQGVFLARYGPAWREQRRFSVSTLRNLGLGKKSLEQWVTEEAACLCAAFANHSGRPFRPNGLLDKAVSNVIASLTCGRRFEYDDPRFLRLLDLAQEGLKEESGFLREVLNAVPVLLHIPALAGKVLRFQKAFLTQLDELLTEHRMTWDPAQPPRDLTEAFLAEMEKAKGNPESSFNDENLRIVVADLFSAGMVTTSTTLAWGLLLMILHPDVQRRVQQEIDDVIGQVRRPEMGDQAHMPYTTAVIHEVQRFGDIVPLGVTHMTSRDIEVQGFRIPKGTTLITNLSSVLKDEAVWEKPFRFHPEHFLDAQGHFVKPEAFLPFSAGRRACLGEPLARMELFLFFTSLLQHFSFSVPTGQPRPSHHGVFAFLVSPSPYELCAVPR
Method in brief: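 Each well received CYP2D6 with its proluciferin substrate and chemical, sat 10 min, then got NADPH regeneration solution for 1 h at room temperature. Luminescence in RLU served as the activity measure.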

[8] = biological target: Cytochrome P450 2C19 (Homo sapiens) (UniProt P33261); test: Cytochrome P450 Family 2 Subfamily C Member 19 (CYP2C19) small molecule antagonists: luciferase reporter qHTS assay (AID 1671197); note: nearly all actives have a fitted effect of over 65% in size; note: potency is the fitted concentration of half-maximal effect
Chain of Cytochrome P450 2C19 (Homo sapiens) (P33261 whole entry, looked up): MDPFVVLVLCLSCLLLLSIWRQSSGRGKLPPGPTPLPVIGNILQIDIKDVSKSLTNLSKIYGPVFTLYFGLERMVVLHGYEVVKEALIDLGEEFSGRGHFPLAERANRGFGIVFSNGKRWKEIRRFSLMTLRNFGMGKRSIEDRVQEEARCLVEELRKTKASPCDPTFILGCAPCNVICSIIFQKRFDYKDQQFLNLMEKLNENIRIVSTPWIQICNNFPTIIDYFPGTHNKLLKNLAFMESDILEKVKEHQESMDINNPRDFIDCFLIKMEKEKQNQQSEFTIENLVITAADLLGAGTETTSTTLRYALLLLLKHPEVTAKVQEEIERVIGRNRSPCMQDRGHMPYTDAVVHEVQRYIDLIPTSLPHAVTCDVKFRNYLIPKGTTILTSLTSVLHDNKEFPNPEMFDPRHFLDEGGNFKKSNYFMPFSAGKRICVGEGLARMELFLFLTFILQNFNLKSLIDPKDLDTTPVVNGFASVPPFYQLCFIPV
Method in brief: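 First, compounds are pinned into enzyme-substrate mix and held 10 min at room temperature. Second, NADPH regeneration solution is added and plates incubate 1 h at 37C. Third, detection reagent is added and luminescence read after 20 min.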

[9] = biological target: Cytochrome P450 2C9 (Homo sapiens) (UniProt P11712); test: Cytochrome P450 Family 2 Subfamily C Member 9 (CYP2C9) small molecule antagonists: luciferase reporter qHTS assay (AID 1671198); note: nearly all actives have a fitted effect of over 50% in size; note: potency is the fitted concentration of half-maximal effect
Chain of Cytochrome P450 2C9 (Homo sapiens) (P11712 whole entry, looked up): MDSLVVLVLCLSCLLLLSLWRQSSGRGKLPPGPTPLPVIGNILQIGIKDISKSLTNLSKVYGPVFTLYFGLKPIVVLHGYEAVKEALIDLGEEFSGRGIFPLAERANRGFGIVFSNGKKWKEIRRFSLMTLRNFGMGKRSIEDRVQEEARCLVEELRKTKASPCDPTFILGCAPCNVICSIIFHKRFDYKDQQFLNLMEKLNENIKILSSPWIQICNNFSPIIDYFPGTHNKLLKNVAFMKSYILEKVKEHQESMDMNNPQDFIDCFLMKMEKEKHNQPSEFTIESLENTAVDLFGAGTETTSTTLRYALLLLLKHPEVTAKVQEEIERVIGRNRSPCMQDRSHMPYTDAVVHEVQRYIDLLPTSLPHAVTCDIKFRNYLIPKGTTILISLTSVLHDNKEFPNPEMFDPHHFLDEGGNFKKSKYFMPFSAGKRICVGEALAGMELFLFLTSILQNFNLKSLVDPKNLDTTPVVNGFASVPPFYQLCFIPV
Method in brief: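 CYP2C9 activity was measured with a P450-Glo proluciferin substrate. Enzyme–substrate mix was held with compound for 10 min at room temperature, then NADPH regeneration solution was added for 1 h at 37C. Luciferin product was read as luminescence.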

[10] = biological target: Cytochrome P450 1A2 (Homo sapiens) (UniProt P05177); test: Cytochrome P450 Family 1 Subfamily A Member 2 (CYP1A2) small molecule antagonists: luciferase reporter qHTS assay (AID 1671199); note: nearly all actives have a fitted effect of over 50% in size; note: potency is the fitted concentration of half-maximal effect
Chain of Cytochrome P450 1A2 (Homo sapiens) (P05177 whole entry, looked up): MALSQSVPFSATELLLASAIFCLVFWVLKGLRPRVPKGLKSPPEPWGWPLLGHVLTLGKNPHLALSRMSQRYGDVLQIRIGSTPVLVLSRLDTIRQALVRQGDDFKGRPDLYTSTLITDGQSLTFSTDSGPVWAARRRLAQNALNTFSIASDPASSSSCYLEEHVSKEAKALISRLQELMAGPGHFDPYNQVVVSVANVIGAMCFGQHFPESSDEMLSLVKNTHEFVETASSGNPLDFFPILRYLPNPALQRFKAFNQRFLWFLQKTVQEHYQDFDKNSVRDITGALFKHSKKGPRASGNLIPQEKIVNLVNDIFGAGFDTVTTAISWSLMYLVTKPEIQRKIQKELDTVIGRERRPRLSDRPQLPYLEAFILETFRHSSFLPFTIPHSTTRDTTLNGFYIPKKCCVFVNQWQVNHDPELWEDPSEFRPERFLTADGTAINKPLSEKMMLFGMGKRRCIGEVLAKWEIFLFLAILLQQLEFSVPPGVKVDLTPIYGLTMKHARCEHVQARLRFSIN
Method in brief: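 Enzymatic CYP1A2 assay, human, luminescent: 10 min compound–enzyme–substrate preincubation, 1 h NADPH-dependent turnover, 20 min detection step, room temperature throughout. Reduced light indicates lower CYP1A2 activity.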

[11] = biological target: Voltage-gated inwardly rectifying potassium channel KCNH2 (Homo sapiens) (UniProt Q12809); test: Human Ether-a-go-go-Related Gene (hERG) channel small molecule antagonists: fluorescence cell-based qHTS assay (AID 1671200)
Chain of Voltage-gated inwardly rectifying potassium channel KCNH2 (Homo sapiens) (Q12809 whole entry, looked up): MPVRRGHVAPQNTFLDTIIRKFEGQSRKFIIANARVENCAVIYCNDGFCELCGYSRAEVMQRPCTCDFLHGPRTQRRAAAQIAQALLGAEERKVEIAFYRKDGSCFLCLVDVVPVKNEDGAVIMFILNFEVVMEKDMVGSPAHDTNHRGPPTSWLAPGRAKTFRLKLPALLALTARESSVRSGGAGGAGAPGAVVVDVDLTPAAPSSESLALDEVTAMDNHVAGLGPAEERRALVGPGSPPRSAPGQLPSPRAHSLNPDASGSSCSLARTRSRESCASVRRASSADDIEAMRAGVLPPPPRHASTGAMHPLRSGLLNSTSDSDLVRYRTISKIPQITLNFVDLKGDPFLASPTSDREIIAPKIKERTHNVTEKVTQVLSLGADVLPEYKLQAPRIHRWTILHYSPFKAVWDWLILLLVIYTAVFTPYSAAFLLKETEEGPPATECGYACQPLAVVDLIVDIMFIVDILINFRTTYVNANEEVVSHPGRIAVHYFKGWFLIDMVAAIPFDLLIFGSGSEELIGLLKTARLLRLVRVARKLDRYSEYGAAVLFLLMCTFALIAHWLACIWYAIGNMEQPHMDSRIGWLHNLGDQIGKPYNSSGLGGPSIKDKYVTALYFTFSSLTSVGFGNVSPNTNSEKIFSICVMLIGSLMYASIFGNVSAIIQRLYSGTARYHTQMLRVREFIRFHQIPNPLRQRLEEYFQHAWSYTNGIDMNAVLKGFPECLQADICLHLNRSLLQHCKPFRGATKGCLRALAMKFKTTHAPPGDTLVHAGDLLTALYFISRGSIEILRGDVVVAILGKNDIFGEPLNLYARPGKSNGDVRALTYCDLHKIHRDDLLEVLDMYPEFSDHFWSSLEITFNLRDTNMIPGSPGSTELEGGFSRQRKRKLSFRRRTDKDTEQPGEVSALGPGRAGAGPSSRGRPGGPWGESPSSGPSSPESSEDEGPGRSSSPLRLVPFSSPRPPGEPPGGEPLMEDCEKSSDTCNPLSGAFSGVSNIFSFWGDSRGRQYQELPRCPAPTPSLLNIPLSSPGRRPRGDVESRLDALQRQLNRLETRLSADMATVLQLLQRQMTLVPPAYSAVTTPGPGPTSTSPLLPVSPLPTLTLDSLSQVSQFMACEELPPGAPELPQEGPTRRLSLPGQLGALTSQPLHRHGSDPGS
Method in brief: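 Read-out: thallium influx as a surrogate for potassium, tracked as fluorescence (480 nm ex/540 nm em) every second for 2 min after Stimulus Buffer addition in dye-loaded hERG-U2OS cells.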

[12] = biological target: Cytochrome P450 3A4 (Homo sapiens) (UniProt P08684); test: Cytochrome P450 Family 3 Subfamily A Member 4 (CYP3A4) small molecule antagonists: luciferase reporter qHTS assay (AID 1671201); note: nearly all actives have a fitted effect of over 50% in size; note: potency is the fitted concentration of half-maximal effect
Chain of Cytochrome P450 3A4 (Homo sapiens) (P08684 whole entry, looked up): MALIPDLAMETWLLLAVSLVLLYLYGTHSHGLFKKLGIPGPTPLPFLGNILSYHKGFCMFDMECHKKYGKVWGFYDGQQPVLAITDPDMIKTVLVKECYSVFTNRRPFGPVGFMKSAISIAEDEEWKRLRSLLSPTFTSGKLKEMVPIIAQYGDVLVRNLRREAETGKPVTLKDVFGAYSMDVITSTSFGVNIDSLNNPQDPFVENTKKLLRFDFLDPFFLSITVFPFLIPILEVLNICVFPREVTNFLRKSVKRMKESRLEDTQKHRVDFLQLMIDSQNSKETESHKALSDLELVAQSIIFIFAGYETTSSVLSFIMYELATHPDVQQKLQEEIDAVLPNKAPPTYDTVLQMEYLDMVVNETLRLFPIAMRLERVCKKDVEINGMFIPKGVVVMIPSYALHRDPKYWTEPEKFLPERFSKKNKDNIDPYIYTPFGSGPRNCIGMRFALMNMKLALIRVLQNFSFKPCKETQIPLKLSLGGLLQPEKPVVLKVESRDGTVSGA
Method in brief: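 Luminescent readout (RLU) proportional to CYP3A4 activity, from luciferin generated off a proluciferin substrate. Enzyme–substrate mix plus compound 10 min at room temp, NADPH regeneration 1 h, detection reagent 20 min.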

[13] = biological target: Nuclear receptor subfamily 1 group I member 2 (Rattus norvegicus) (UniProt Q9R1A7); test: Rat pregnane X receptor (rPXR) activation by small molecules, qHTS assay (AID 1346983); settings: rPXR luciferase reporter cells, One-Glo luminescence, 24 h; stronger effect = higher value; note: nearly all actives have a fitted effect of over 20% in size
Chain of Nuclear receptor subfamily 1 group I member 2 (Rattus norvegicus) (Q9R1A7 whole entry, looked up): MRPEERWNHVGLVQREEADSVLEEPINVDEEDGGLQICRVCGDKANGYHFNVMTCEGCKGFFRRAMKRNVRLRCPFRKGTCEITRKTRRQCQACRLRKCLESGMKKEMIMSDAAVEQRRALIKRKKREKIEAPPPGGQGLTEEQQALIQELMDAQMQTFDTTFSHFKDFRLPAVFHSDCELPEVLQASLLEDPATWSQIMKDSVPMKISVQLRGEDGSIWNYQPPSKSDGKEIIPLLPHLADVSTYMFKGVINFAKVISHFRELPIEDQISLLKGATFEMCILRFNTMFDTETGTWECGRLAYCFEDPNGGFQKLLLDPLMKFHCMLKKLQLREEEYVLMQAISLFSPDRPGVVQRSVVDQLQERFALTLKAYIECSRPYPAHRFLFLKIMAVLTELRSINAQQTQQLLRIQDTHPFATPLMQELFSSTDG
Method in brief: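 Cell-based rPXR luciferase reporter assay, 2,000 cells per well, rested 5hr at 37 C before compound addition in DMSO, then 24 hr at 37 C. One-Glo reagent was added and luminescence read after 30 min at room temperature.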

[14] = biological target: Nuclear receptor subfamily 1 group I member 2 (Homo sapiens) (UniProt O75469); test: Human pregnane X receptor (PXR) activation by small molecules, qHTS assay (AID 1346985); note: nearly all actives have a fitted effect of over 40% in size
Method in brief: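 DPX-2 cells (HepG2 co-transfected with a PXR response element and a CYP3A4-promoter luciferase construct) were seeded at 2,000 per well, rested 5 hr at 37C, then exposed to DMSO-dissolved compounds for 24 hr. Activation was read as luciferase luminescence.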

[15] = biological target: Nuclear receptor subfamily 1 group I member 2 (Homo sapiens) (UniProt O75469); test: CYP3A4 induction through human pregnane X receptor (PXR) by small molecules, qHTS assay (AID 1346984); note: nearly all actives have a fitted effect of over 40% in size
Method in brief: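 Readings come from a luciferase reporter: DPX-2 cells, which are HepG2 cotransfected with PXR and a CYP3A4-promoter construct, were exposed to test compounds for 24 h at 37C before One-Glo detection.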
% is set by controls: 0 for no effect and ±100 for the full control effect.

NC(N)=S
inactive: Potency [1] | Potency [2] | Potency [3] | Potency [4] | Potency [5] | Potency [6] | Potency [7] | Potency [9] | Potency [10] | Potency [11] | Potency [12]
active: Potency [8] 39.1 µM

COC(=O)CCCCC(=O)OC
inactive: Potency [1] | Potency [2] | Potency [3] | Potency [4] | Potency [5] | Potency [6] | Potency [7] | Potency [8] | Potency [9] | Potency [10] | Potency [11] | Potency [12]

O=Cc1ccc(CO)o1
inactive: Potency [1] | Potency [2] | Potency [3] | Potency [4] | Potency [5] | Potency [6] | Potency [7] | Potency [8] | Potency [9] | Potency [10] | Potency [11] | Potency [12]

CC(=O)OCc1ccc2c(c1)OCO2
inactive: Potency [1] | Potency [2] | Potency [3] | Potency [4] | Potency [5] | Potency [6] | Potency [7] | Potency [11]
active: Potency [8] 35.7 µM and 31.7 µM | Potency [9] 25.2 µM and 35.6 µM | Potency [10] 2.01 µM and 2.52 µM | Potency [12] 20.1 µM and 39.9 µM

CCOC(=O)c1ccc(O)cc1
inactive: Potency [1] | Potency [2] | Potency [3] | Potency [4] | Potency [5] | Potency [6] | max activation [13] -2.61% | outcome [14] | Potency [11]

CC(=O)Nc1ccc(CC(=O)O)cc1
inactive: Potency [1] | Potency [2] | Potency [3] | Potency [4] | Potency [5] | Potency [6] | max activation [13] -3.84% | Potency [15] | outcome [14] | Potency [8] | Potency [9] | Potency [10] | Potency [11] | Potency [12]

Cc1ccncc1
inactive: Potency [1] | Potency [2] | Potency [3] | Potency [4] | Potency [5] | Potency [6] | Potency [7] | Potency [8] | Potency [9] | Potency [10] | Potency [11] | Potency [12]

CS(=O)(=O)c1ccc(Cl)cc1
inactive: Potency [1] | Potency [2] | Potency [3] | Potency [4] | Potency [5] | Potency [6] | Potency [7] | Potency [8] | Potency [9] | Potency [10] | Potency [11] | Potency [12]

OCC(CO)(CO)CO
inactive: Potency [1] | Potency [2] | Potency [3] | Potency [4] | Potency [5] | Potency [6] | Potency [7] | Potency [8] | Potency [9] | Potency [10] | Potency [11] | Potency [12]

Cc1nnc(NS(=O)(=O)c2ccc(N)cc2)s1
inactive: Potency [1] | Potency [2] | Potency [3] | Potency [4] | Potency [5] | Potency [6] | Potency [7] | Potency [10] | Potency [11] | Potency [12]
active: Potency [8] 39.8 µM | Potency [9] 35.5 µM

CC(=O)OC[C@H]1O[C@@](COC(C)=O)(O[C@H]2O[C@H](COC(C)=O)[C@@H](OC(C)=O)[C@H](OC(C)=O)[C@H]2OC(C)=O)[C@@H](OC(C)=O)[C@@H]1OC(C)=O
inactive: Potency [1] | Potency [2] | Potency [3] | Potency [4] | Potency [5] | Potency [6] | max activation [13] -1.94% | Potency [15] | outcome [14] | Potency [7] | Potency [8] | Potency [10] | Potency [11]

CC1(C)C(=O)N(Cl)C(=O)N1Cl
active: Potency [8] 71.1 µM
inactive: Potency [1] | Potency [2] | Potency [3] | Potency [4] | Potency [5] | Potency [6] | Potency [7] | Potency [9] | Potency [10] | Potency [11] | Potency [12]

CCCCCCC(=O)O
inactive: Potency [1] | Potency [2] | Potency [3] | Potency [4] | Potency [5] | Potency [6] | Potency [7] | Potency [8] | Potency [9] | Potency [10] | Potency [11] | Potency [12]

CCOC(=O)CC(=O)OCC
inactive: Potency [1] | Potency [2] | Potency [3] | Potency [4] | Potency [5] | Potency [6] | Potency [7] | Potency [8] | Potency [9] | Potency [10] | Potency [11] | Potency [12]

CC(COCC(C)OC(=O)c1ccccc1)OC(=O)c1ccccc1 (stereo unspecified)
active: Potency [8] 19.9 µM and 11.2 µM | Potency [9] 6.28 µM and 5.64 µM | Potency [10] 9.95 µM and 6.33 µM
inactive: Potency [1] | Potency [2] | Potency [3] | Potency [4] | Potency [5] | Potency [6] | Potency [7] | Potency [12]

C=CC(C)(C)C
inactive: Potency [1] | Potency [2] | Potency [3] | Potency [4] | Potency [5] | Potency [6] | Potency [7] | Potency [8] | Potency [9] | Potency [11] | Potency [12]
active: Potency [10] 44.8 µM

CCCCCCCC(=O)O
inactive: Potency [1] | Potency [2] | Potency [3] | Potency [4] | Potency [5] | Potency [6] | max activation [13] 0.66% | Potency [15] | outcome [14] | Potency [7] | Potency [9] | Potency [10] | Potency [11] | Potency [12]
38.5 µM (active) and inactive: Potency [8]
